Cruzain inh noDet – cruzain (T. cruzi) inhibition without detergent. Potency, µM, without a hit: max response, negative = inhibition, most hits filed as inhibitors. AID 1476. P25779. actives 2.3% (n = 200,000). purified cruzain, Z-FR-AMC fluorescence, no detergent;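 note: plate controls were enzyme without inhibitor for no effect and buffer without enzyme for full effect; nearly all actives have a fitted effect of over 40% in size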
Target sequence (P25779 123-467 limits assumed): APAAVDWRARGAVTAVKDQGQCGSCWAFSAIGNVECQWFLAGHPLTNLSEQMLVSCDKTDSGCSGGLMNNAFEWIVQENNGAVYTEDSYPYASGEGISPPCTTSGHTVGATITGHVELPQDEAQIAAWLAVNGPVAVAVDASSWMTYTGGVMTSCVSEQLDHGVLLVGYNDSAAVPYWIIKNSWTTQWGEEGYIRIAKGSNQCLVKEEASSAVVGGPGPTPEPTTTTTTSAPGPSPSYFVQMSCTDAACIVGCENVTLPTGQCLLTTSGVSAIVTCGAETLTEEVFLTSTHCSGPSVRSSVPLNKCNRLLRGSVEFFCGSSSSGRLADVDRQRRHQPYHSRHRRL
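Detergent-free condition (0.00005% Triton X-100) in acetate buffer pH 5.5 with DTT. 1.5 nM enzyme and compound were pre-mixed 15 min, then 2 uM Z-FR-AMC substrate added; reaction progress from fluorescence change between first and third reads (60 s).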
Cruzain Triton – cruzain (T. cruzi) inhibition with detergent; P25779; purified cruzain, Z-FR-AMC fluorescence, 0.01% Triton; Potency, µM, without a hit: max response, negative = inhibition, most hits filed as inhibitors; actives 0.43% (n = 200,000); AID 1478;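 note: plate controls were neutral wells for no effect and buffer without enzyme for full effect; nearly all actives have a fitted effect of over 40% in size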
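Compounds were screened in titration against cruzain (1.5 nM) with 0.01% Triton X-100 to counter colloidal aggregation. Activity was the AMC fluorescence increase over 60 s after adding 2 uM Z-FR-AMC at pH 5.5.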
Papain inh – papain (Carica papaya) inhibition counter-screen; shares compounds with Cruzain Triton; purified papain, Z-FR-AMC fluorescence cleavage; Potency, µM, for inactives: max response, negative = inhibition, hits mostly inhibitors; actives 41% (n = 410); AID 2161;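 note: 0% = no-compound wells and -100% = no-enzyme wells; nearly all actives have a fitted effect of over 35% in size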
Target sequence (P00784 whole entry, looked up): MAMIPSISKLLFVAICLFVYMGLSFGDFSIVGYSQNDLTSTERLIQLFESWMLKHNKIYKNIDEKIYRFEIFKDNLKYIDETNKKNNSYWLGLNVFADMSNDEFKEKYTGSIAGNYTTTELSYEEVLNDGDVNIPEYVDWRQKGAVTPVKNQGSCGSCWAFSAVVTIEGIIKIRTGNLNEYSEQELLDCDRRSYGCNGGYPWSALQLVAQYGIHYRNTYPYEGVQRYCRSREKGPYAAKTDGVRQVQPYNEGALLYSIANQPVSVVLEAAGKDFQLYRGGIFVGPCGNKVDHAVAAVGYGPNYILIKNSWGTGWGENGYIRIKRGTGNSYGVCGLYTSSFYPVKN
* marks the source's active call; other numbers are inactive results; u = inconclusive; x = no result given. This is a sample that favours compounds with a hit; in the whole collection about 2.6% have one here. Calls come from the whole dose curve; as a rule, active = well fitted curve in the direction sought with a large enough effect; inconclusive = small, poorly fitted or top-dose-only effect, or another doubt; inactive = no such curve, though single readings can be large; an effect the other way counts as inactive or inconclusive. Potency is the fitted concentration of half-maximal effect.

SMILES	Cruzain inh noDet	Cruzain Triton	Papain inh
Cc1ccc2[nH]c(=O)c(CN(CCCO)Cc3nnnn3Cc3ccccc3)cc2c1	x	x	-5%
COc1ccc(-c2nn3c(-c4cc(-c5ccccc5)n[nH]4)nnc3s2)cc1	x	x	-13%
Cn1c(C(=O)NCCN2CCCCCC2)cc2c(=O)n(C)c3ccccc3c21	7.9µM*	10µM*	-20%
Cc1oc(-c2cccc(Cl)c2)nc1CN1CCCC(C(=O)N2CCN(c3ccc(F)cc3)CC2)C1 (stereo not drawn)	-18%	0%	x
CC(C)(CN)SCc1ccccc1	-1%	-6%	x
Clc1ccc(-n2ncc3c(NCC4CCCO4)ncnc32)cc1 (stereo not drawn)	-9%	-2%	x
COc1ccc(C(=O)COc2ccc(NC(C)=O)cc2)cc1	-25%	-3%	x
Cc1ccc(C)c(NC(=O)Cn2cc(S(=O)(=O)c3ccc(F)cc3)c(=O)c3cc(F)ccc32)c1	-5%	0%	x
CC(C)(C)NC(=O)COC(=O)CNC(=O)C1CCCCC1	x	x	-23%
CCOC(=O)c1cc(S(=O)(=O)N2CCN(c3ccccc3OC)CC2)[nH]n1	-1%	-1%	x
CCc1ccc(OCCn2c(CCNC(=O)C3CCCCC3)nc3ccccc32)cc1	x	x	-5%
CCOC(=O)c1ccc(N2CSC3=C(C#N)C(c4cccs4)CC(=O)N3C2)cc1 (stereo not drawn)	-16%	-9%	2%
CCC(c1nnnn1Cc1ccccc1)N(Cc1ccccc1)Cc1cc2cc(C)ccc2[nH]c1=O (stereo not drawn)	x	x	-6%
COc1ccc(C(=O)N2CCN(Cc3cc(=O)n4nc(-c5ccccc5C)sc4n3)CC2)cc1OC	-2%	0%	x
Cc1ccc(CN(Cc2cc3cc(C)ccc3[nH]c2=O)Cc2nnnn2Cc2ccccc2)cc1	x	x	-12%
CCS(=O)(=O)n1nc(-c2ccc(C)cc2)nc1N	-1%	-2%	x
O=C(O)c1ccccc1/C=N\N=C1c2ccccc2-c2ccccc21	3%	-2%	x
COc1cc(OC)c(NC(=O)Nc2ccc3c(c2)N(C)C(=O)c2ccccc2S3)cc1Cl	u	-4%	x
Cc1ccc(OCCCn2c(CCCNC(=O)C3CCCCC3)nc3ccccc32)cc1	x	x	9%
Cc1ccc2c(=O)cc(C(=O)Nc3sc4c(c3C(=O)NCc3ccco3)CCC4)oc2c1	-5%	-4%	x
CCCn1c2ccc(F)cc2c2nnc(SCCN(CC)CC)nc21	4µM*	4.5µM*	25µM*
Nc1c[n+](N2CCOCC2)no1	-3%	2%	x
CSc1nc2c(c(=O)[nH]1)C(c1cccs1)C1=C(CCCC1=O)N2 (stereo not drawn)	3%	-1%	x
Cn1cc(S(=O)(=O)N2CCCCC2)cc1C(=O)NCc1ccc(Cl)cc1	u	10µM*	-6%
O=C(NC(=S)Nc1nc(-c2cccc3ccccc23)cs1)c1cc2ccccc2o1	2.5µM*	-3%	14%
SMILES	Cruzain inh noDet	Cruzain Triton	Papain inh
CCc1ccc(OCCCCn2c(CCNC(=O)C3CCCCC3)nc3ccccc32)cc1	x	x	22µM*
CCOC(=O)c1c(C)[nH]c(C)c1S(=O)(=O)NCC(=O)Nc1ccc(C)cc1C	-3%	3%	x
CCOc1ccc(CNC(=O)C2CCN(C(=O)N3CC(CC)Oc4ccccc43)CC2)cc1 (stereo not drawn)	11%	-2%	x
COCCOC(=O)c1ccccc1C(=O)OCCOC	1%	6%	x
CCC(C(=O)NC1CCCCC1)n1c(SCc2ccc(F)cc2)nc2ccncc21 (stereo not drawn)	0%	13µM*	-15%
O=C(NCc1ccc2c(c1)CCN2C(=O)c1ccncc1)c1ccc(Cl)cc1	3%	0%	x
O=C(NCc1ccc2c(c1)OCO2)c1ccc2c(c1)N(Cc1c(F)cccc1Cl)C(=O)c1ccccc1S2	10µM*	-2%	-3%
COc1cc([C@H]2c3[nH]c4ccccc4c3C[C@H]3C(=O)N4[C@@H](c5cc(OC)c(OC)c(OC)c5)c5[nH]c6ccccc6c5C[C@H]4C(=O)N23)cc(OC)c1OC	5%	2%	x
O=C(COC(=O)CCSc1ccccc1Cl)Nc1ccc(F)cc1F	13µM*	14µM*	-2%
CC1=C(C(=O)OC2CCCC2)C(c2c(Cl)cccc2Cl)CC(=O)N1 (stereo not drawn)	3%	-9%	x
Nc1c(C(=O)c2ccc(F)cc2)sc(Nc2ccccc2F)c1S(=O)(=O)c1ccc(Br)cc1	-27%	-1%	x
CCOc1ccc(NC(=O)Cn2nc(CC)n3c(cc4sccc43)c2=O)cc1	11%	-2%	x
Cc1cc(C(=O)Nc2sc3c(c2C#N)CCC(C)C3)no1 (stereo not drawn)	-7%	-2%	x
COc1cc(C2CC(=O)Oc3cc(C)c(Cl)cc32)cc(OC)c1OC (stereo not drawn)	u	0%	x
O=C(Cn1c(=O)nc(-c2ccccc2)c2ccccc21)NCc1ccc(Cl)cc1	-5%	-1%	x
Clc1ccccc1-c1nn2c(-c3cc(-c4ccccc4)n[nH]3)nnc2s1	x	x	-8%
COc1ccc(CNc2ncnc3c2c(-c2ccccc2)cn3-c2ccccc2)cc1	6%	1%	x
CCc1ccc(C(=O)c2cn(CC(=O)NCCc3ccc(OC)c(OC)c3)c3nc(C)ccc3c2=O)cc1	u	-3%	x
CCCCOc1ccc(-c2nc(/C=N/c3nccs3)c(O)o2)cc1	u	1%	x
Cc1c(C(=O)NCc2ccc(Cl)cc2)sc2nc3n(c(=O)c12)CCCCC3	-28%	-6%	x
N#Cc1c(N2CCOCC2)nc(-c2ccco2)c2c1CCCC2	10µM*	13µM*	5.6µM*
O=C(NCCc1nc2ccccc2n1CCOc1ccccc1)C1CCCCC1	x	x	-19%
CNC(=O)c1ccc2nc(-c3ccco3)c(-c3ccco3)nc2c1	x	x	32µM*
O=C(O)CCCCn1ccc(=O)[nH]c1=O	-1%	0%	x
N#Cc1nc(Nc2cc(Cl)cc(Cl)c2)nc(NC2CCCC2)n1	x	x	1.4µM*
SMILES	Cruzain inh noDet	Cruzain Triton	Papain inh
CC1CCN(c2ccc(/C=C(\C#N)c3nn(-c4ccccc4)c(N)c3C#N)cc2[N+](=O)[O-])CC1	-11%	-3%	x
C[C@@H]1[C@@H](C)N1C[C@H](O)Cn1ccnc1[N+](=O)[O-] (stereo partly drawn)	-1%	-1%	x
COc1ccc(NS(=O)(=O)c2cc3[nH]c(=O)c(=O)[nH]c3cc2C)cc1OC	-12%	-2%	x
CC(=O)c1c(C)[nH]c(C(=O)CSc2nnc(-c3ccccc3)n2Cc2ccc3c(c2)OCO3)c1C	12%	3%	x
Cc1cccc(Cn2cc(/C=C(/C#N)C(=O)Nc3cccc(Cl)c3)c3ccccc32)c1	3.2µM*	-2%	13%
Cc1ccc2c(c1)C(CCN)C(=O)N2Cc1ccccc1 (stereo not drawn)	8%	1%	x
CNC(=S)N1N=C(c2ccc(C)cc2)CC1c1ccc(OC)cc1 (stereo not drawn)	-1%	-3%	x
CCC(C)[C@@H](NC(=O)OC(C)(C)C)c1nnc(S(=O)(=O)Cc2cccc(C)c2)o1 (stereo partly drawn)	7.9µM*	3.2µM*	13µM*
CCOc1ccccc1CNC(=O)C1CCN(S(=O)(=O)c2c(C)noc2/C=C/c2ccccc2F)CC1	-14%	-2%	x
CNC(=O)c1ccc2nc(-c3cccc(C)c3)c(-c3cccc(C)c3)nc2c1	x	x	-13%
O=C(NCCc1nc2ccccc2n1CCCOc1ccccc1Cl)C1CCCCC1	x	x	-17%
Cc1cc(N2CCN(C)CC2)nc2ccc(NC(=O)Nc3cccc(Cl)c3)cc12	4%	-8%	x
O=S1(=O)c2ccccc2N=NN1Cc1ccc(Cl)c(Cl)c1	u	22µM*	-15%
COc1cccc(-c2nn3c(-c4cc(C)[nH]n4)nnc3s2)c1	3%	2%	1%
CCCn1c(=NC(=O)c2cc3ccccc3o2)c(C(=O)OCC)cc2c(=O)n3ccccc3nc21	-3%	2%	x
O=C(CNC(=O)C1CCCCC1)OCc1ccccc1	x	x	-32%
Cc1ccc(CCNC(=O)c2ccc(NC(=O)N3CCSc4ccccc43)cc2)cc1	-1%	-4%	x
